Data reported in PubChem BioAssay AID1159580 (chemical genetic matrix, 2015).
Values joined by “and” are separate entries in the source; they are usually repeats but may differ in a detail not shown here. Identical values can stand only once. Out of some 5,500 compounds screened, about 2,000 (36%) were called active. Another 18% or so got no clear call; they are omitted. Cut-off read from the data, not from the text of the source: active = normalized growth mostly below about 0.91 (no sharp cut-off); inconclusive = no clear call, values can overlap the other calls; inactive = mostly above about 0.92. The list shows a part of the results.

Assay: chemical genetic growth profiling, strain panel (AID 1159580);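 note: tested at 20 µM; growth read once vehicle control cultures reached saturation at 30 °C; 1 = growth at the plate median or of vehicle wells; lower values mean less growth of the strain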
Conditions: growth OD

Measured: normalized growth

NCCc1ccc(O)c(O)c1
inactive: S. cerevisiae deletion strains, locus YJL187C, strain SWE1 (second series), stronger effect = lower value 0.965 | S. cerevisiae deletion strains, locus YJR043C, strain POL32, stronger effect = lower value 1.03 | S. cerevisiae deletion strains, locus YJR066W, strain TOR1, stronger effect = lower value 0.958 and 0.96 | S. cerevisiae deletion strains, locus YJR075W, strain HOC1, stronger effect = lower value 0.98 and 0.981 | S. cerevisiae deletion strains, locus YKL009W, strain mrt4, stronger effect = lower value 0.964 | S. cerevisiae deletion strains, locus YKL068W, stronger effect = lower value 0.981 | S. cerevisiae deletion strains, locus YKL085W, strain MDH1 (second series), stronger effect = lower value 0.994 | S. cerevisiae deletion strains, locus YKL085W, strain MDH1, stronger effect = lower value 0.994 | S. cerevisiae deletion strains, locus YKL160W, strain elf1, stronger effect = lower value 1 | S. cerevisiae deletion strains, locus YKR001C, strain vps1, stronger effect = lower value 0.995 | S. cerevisiae deletion strains, locus YKR026C, strain gcn3, stronger effect = lower value 1 | S. cerevisiae deletion strains, locus YKR091W, strain srl3, stronger effect = lower value 1.01 | S. cerevisiae deletion strains, locus YLL001W, strain dnm1, stronger effect = lower value 0.983 | S. cerevisiae deletion strains, locus YLL026W, stronger effect = lower value 1 | S. cerevisiae deletion strains, locus YLL041C, strain sdh2, stronger effect = lower value 0.991 | S. cerevisiae deletion strains, locus YLR027C, strain aat2, stronger effect = lower value 1.01 | S. cerevisiae deletion strains, locus YLR039C, strain RIC1, stronger effect = lower value 0.99 | S. cerevisiae deletion strains, locus YLR058C, strain SHM2, stronger effect = lower value 0.985 | S. cerevisiae deletion strains, locus YLR102C, strain apc9, stronger effect = lower value 0.992 | S. cerevisiae deletion strains, locus YLR113W, strain HOG1, stronger effect = lower value 1.07 and 1.04 | S. cerevisiae deletion strains, locus YLR221C, strain rsa3, stronger effect = lower value 0.982 | S. cerevisiae deletion strains, locus YLR258W, strain gsy2, stronger effect = lower value 1 | S. cerevisiae deletion strains, locus YLR262C, strain YPT6 (second series), stronger effect = lower value 0.998 | S. cerevisiae deletion strains, locus YLR262C, strain YPT6, stronger effect = lower value 0.969 | S. cerevisiae deletion strains, locus YLR268W, strain sec22, stronger effect = lower value 1.01 | S. cerevisiae deletion strains, locus YLR320W, strain mms22, stronger effect = lower value 1 | S. cerevisiae deletion strains, locus YLR330W, strain CHS5, stronger effect = lower value 0.998 | S. cerevisiae deletion strains, locus YLR342W, strain FKS1 (second series), stronger effect = lower value 0.981 | S. cerevisiae deletion strains, locus YLR342W, strain FKS1, stronger effect = lower value 0.999 | S. cerevisiae deletion strains, locus YLR357W, strain rsc2, stronger effect = lower value 0.985 | S. cerevisiae deletion strains, locus YLR370C, strain arc18, stronger effect = lower value 1.01 | S. cerevisiae deletion strains, locus YLR371W, strain rom2, stronger effect = lower value 0.992 | S. cerevisiae deletion strains, locus YLR384C, strain iki3, stronger effect = lower value 0.99 | S. cerevisiae deletion strains, locus YLR418C, strain cdc73, stronger effect = lower value 0.999 | S. cerevisiae deletion strains, locus YML016C, strain PPZ1, stronger effect = lower value 0.991 | S. cerevisiae deletion strains, locus YML032C, strain rad52, stronger effect = lower value 1.01 | S. cerevisiae deletion strains, locus YML120C, strain ndi1, stronger effect = lower value 1.01 | S. cerevisiae deletion strains, locus YML124C, strain tub3, stronger effect = lower value 1 | S. cerevisiae deletion strains, locus YMR058W, strain fet3, stronger effect = lower value 1.02 | S. cerevisiae deletion strains, locus YMR078C, strain ctf18, stronger effect = lower value 0.991 | S. cerevisiae deletion strains, locus YMR125W, strain sto1, stronger effect = lower value 1.01 | S. cerevisiae deletion strains, locus YMR129W, stronger effect = lower value 1.01 | S. cerevisiae deletion strains, locus YMR205C, strain PFK2, stronger effect = lower value 1.03 | S. cerevisiae deletion strains, locus YMR223W, strain ubp8, stronger effect = lower value 0.972 | S. cerevisiae deletion strains, locus YMR231W, strain pep5, stronger effect = lower value 1.01 | S. cerevisiae deletion strains, locus YMR307W, strain GAS1, stronger effect = lower value 1.03 | S. cerevisiae deletion strains, locus YNL067W, strain RPL9B, stronger effect = lower value 0.968 | S. cerevisiae deletion strains, locus YNL071W, strain lat1, stronger effect = lower value 1 | S. cerevisiae deletion strains, locus YNL153C, strain GIM3, stronger effect = lower value 0.973 and 0.99 | S. cerevisiae deletion strains, locus YNL175C, strain NOP13, stronger effect = lower value 1 | S. cerevisiae deletion strains, locus YNL183C, strain NPR1, stronger effect = lower value 1 and 0.946 | S. cerevisiae deletion strains, locus YNL197C, strain WHI3, stronger effect = lower value 0.993 | S. cerevisiae deletion strains, locus YNL209W, strain ssb2, stronger effect = lower value 1 | S. cerevisiae deletion strains, locus YNL224C, strain SQS1, stronger effect = lower value 1 | S. cerevisiae deletion strains, locus YNL233W, strain BNI4, stronger effect = lower value 0.984 | S. cerevisiae deletion strains, locus YNL248C, strain rpa49, stronger effect = lower value 0.985 | S. cerevisiae deletion strains, locus YNL250W, strain rad50, stronger effect = lower value 1 | S. cerevisiae deletion strains, locus YNL271C, strain bni1, stronger effect = lower value 0.991 | S. cerevisiae deletion strains, locus YNL298W, strain CLA4, stronger effect = lower value 1 | S. cerevisiae deletion strains, locus YNL307C, strain MCK1, stronger effect = lower value 1 | S. cerevisiae deletion strains, locus YNL322C, strain KRE1 (second series), stronger effect = lower value 0.99 | S. cerevisiae deletion strains, locus YNR049C, strain mso1, stronger effect = lower value 1.01 | S. cerevisiae deletion strains, locus YNR052C, strain pop2, stronger effect = lower value 1.01 | S. cerevisiae deletion strains, locus YOL012C, strain htz1 0.769 | S. cerevisiae deletion strains, locus YOL147C, strain pex11, stronger effect = lower value 0.998 | S. cerevisiae deletion strains, locus YOR001W, strain rrp6, stronger effect = lower value 0.997 | S. cerevisiae deletion strains, locus YOR061W, strain CKA2, stronger effect = lower value 0.993 | S. cerevisiae deletion strains, locus YOR069W, strain VPS5, stronger effect = lower value 0.998 | S. cerevisiae deletion strains, locus YOR080W, strain dia2, stronger effect = lower value 1.01 | S. cerevisiae deletion strains, locus YOR083W, strain WHI5 (second series), stronger effect = lower value 0.984 | S. cerevisiae deletion strains, locus YOR083W, strain WHI5, stronger effect = lower value 1.01 | S. cerevisiae deletion strains, locus YOR106W, strain vam3, stronger effect = lower value 0.981 | S. cerevisiae deletion strains, locus YOR136W, strain idh2, stronger effect = lower value 0.999 | S. cerevisiae deletion strains, locus YOR144C, strain elg1, stronger effect = lower value 0.997 | S. cerevisiae deletion strains, locus YOR184W, strain ser1, stronger effect = lower value 0.995 | S. cerevisiae deletion strains, locus YOR231W, strain MKK1, stronger effect = lower value 1.07 and 1.04 | S. cerevisiae deletion strains, locus YOR265W, strain rbl2, stronger effect = lower value 1.01 | S. cerevisiae deletion strains, locus YOR270C, strain vph1, stronger effect = lower value 1.06 | S. cerevisiae deletion strains, locus YOR290C, strain snf2, stronger effect = lower value 1.01 | S. cerevisiae deletion strains, locus YOR316C, strain cot1, stronger effect = lower value 0.993 | S. cerevisiae deletion strains, locus YPL051W, strain arl3, stronger effect = lower value 0.974 | S. cerevisiae deletion strains, locus YPL055C, strain LGE1, stronger effect = lower value 0.974 | S. cerevisiae deletion strains, locus YPL078C, strain atp4, stronger effect = lower value 1.02 | S. cerevisiae deletion strains, locus YPL106C, strain sse1, stronger effect = lower value 0.968 | S. cerevisiae deletion strains, locus YPL240C, strain hsp82, stronger effect = lower value 1.01 | S. cerevisiae deletion strains, locus YPL256C, strain CLN2, stronger effect = lower value 1.03 and 1.04 | S. cerevisiae deletion strains, locus YPR119W, strain clb2, stronger effect = lower value 0.995 | S. cerevisiae deletion strains, locus YPR141C, strain kar3, stronger effect = lower value 0.969 | S. cerevisiae deletion strains, locus YPR163C, strain tif3, stronger effect = lower value 0.997 | S. cerevisiae deletion strains, locus YPR167C, strain met16, stronger effect = lower value 0.999 | S. cerevisiae deletion strains, strain wtn01, stronger effect = lower value 0.994 | S. cerevisiae strains, strain wild type, stronger effect = lower value 0.993
